# Compound activity deposited in PubChem by The Scripps Research Institute Molecular Screening Center.
# IDE act: boosts human insulin-degrading enzyme activity in HEK cells; 340,000 compounds, 0.073% hits; AID 493087; activation, % at 5.96 µM; FAbeta-B cleavage, fluorescence polarization; 0% vehicle, 100% cell-free pure enzyme wells; P14735;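 active = activation above the mean of all tested compounds plus 3 SD, set per screening campaign, cut at about 17% in these data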
# RTF Ca sens act: cardiac RTF calcium sensitization. 340,000 compounds, 0.24% hits. activation, % at 7.2 µM. IANBD-labeled TnC RTF fluorescence at EC20 calcium; 0% EC20 calcium, 100% full calcium;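 active = activation above the mean over all tested compounds plus 3 SD, cut at about 30% in these data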;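 note: rise in fluorescence read as greater calcium sensitivity of cardiac thin filaments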
# RTF Ca sens inh: cardiac RTF calcium desensitization | AID 493244 | IANBD-labeled cardiac RTF, Ca2+ fluorescence | P19429+P45379 | 340,000 compounds, 0.12% hits | inhibition, % at 7.15 µM;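 active = inhibition above the mean inhibition of all tested compounds plus 3 SD, cut at about 17% in these data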;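 note: assay run at fixed EC70 calcium of 1.6 mM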
# IDE cell inh: cellular human IDE inhibition; P14735; HEK cells, FAbetaB cleavage, fluorescence polarization; inhibition, % at 5.59 µM; 320,000 compounds, 0.41% hits; AID 434962;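 active = percent inhibition above the average of all tested compounds plus 3 SD, set per screening campaign, cut at about 16% in these data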;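 note: IDE supplied by intact live HEK cells; FP after avidin binding of uncleaved biotin substrate so inhibition keeps polarization high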
# Hits are given with their value; - = inactive; . = no result shown; + = active, no number. This is a sample that favours compounds with a hit; in the whole collection about 0.71% have one here.
SMILES,IDE act,RTF Ca sens act,RTF Ca sens inh,IDE cell inh
COc1ccc(/C=C(/C(=O)c2ccc(Cl)cc2Cl)n2cncn2)cc1,-,-,-,-
O=C1/C(=C/c2cccc(F)c2)Oc2cc(O)ccc21,-,49,-,-
COc1ccc(N/C=C2\C(=O)CCc3c2oc2cc(Cl)c(O)c(Cl)c32)cc1,-,100,-,-
CCCCOc1ncnc2c1[nH]c1ccc(C)cc12,.,.,.,38
CC(=O)n1c2ccccc2c2ccccc21,-,-,-,-
CC(=O)N/N=C/c1ccc(OCCOc2ccc(Br)cc2)cc1,-,-,-,-
Cc1ccc(S(=O)(=O)N(C)c2ccccc2)cc1,-,-,-,-
COc1ccc2noc3c2c1C(=O)c1ccccc1-3,38,+,-,-
NS(=O)(=O)c1ccc(CCNC(=O)c2ccc(-c3ccccc3)cc2)cc1,-,-,-,-
C=CCN1C(=O)c2ccc(C(=O)OCC(=O)N(CC)C3CCS(=O)(=O)C3)cc2C1=O (configuration not stated),22,-,-,-
COC(=O)Cc1cc(=O)n2c(nc3ccccc32)[nH]1,-,-,-,-
Nc1nc2ccccc2[nH]1,-,-,-,.
Cc1ccc(NC(=O)Cn2nc(-c3ccco3)ccc2=O)cc1Cl,-,-,-,-
CCOC(=O)CC(=O)CSc1nc(-c2ccc3c(c2)OCO3)cc(C(F)(F)F)c1C#N,-,40,-,-
COc1cc(C2C=C(c3cccs3)Nc3ncnn32)cc(OC)c1OC (configuration not stated),-,386,-,.
COc1cc2c(cc1[N+](=O)[O-])-c1ccccc1C2,-,125,-,.
CCOC(=O)Cc1cc(-c2ccc(F)cc2)nc2ccc3ccccc3c12,-,-,-,-
Oc1[nH]c2ccc(Br)cc2c1N=Nc1ccc(F)cc1,-,467,-,-
CCCS(=O)(=O)N1CCCC(C(=O)NCCc2cccc(C)c2)C1 (configuration not stated),-,-,-,-
Cc1ccc(N=Cc2sc(O)c3ccccc23)c(C)c1,-,49,-,-
COc1ccc(NC(=O)CSc2nc3[nH]ncc3c(=O)n2-c2ccccc2C)cc1OC,-,-,-,-
c1ccc(-c2cnn3c(-c4ccccc4)c(-c4ccccc4)nc3n2)cc1,-,378,-,.
CCN(CC(=O)Nc1c(F)cccc1F)C(=O)CNC(=O)c1cccs1,-,-,-,-
CCCCCCCC/C=C\CCCCCCCC(=O)NCCc1ccc(O)c(O)c1,17,-,-,-
CC1(C)CC(=O)C2=C(C1)N(c1ccc(F)cc1)C(=O)C2(O)C(F)(F)F (configuration not stated),-,-,-,-
SMILES,IDE act,RTF Ca sens act,RTF Ca sens inh,IDE cell inh
O=C(CCCN1C(=O)c2ccccc2C1=O)NCc1ccc(F)cc1,-,-,-,-
N=c1n(Cc2ccccc2)c2ccccc2n1CC(O)COc1ccc(Cl)cc1Cl (configuration not stated),20,-,-,.
CCOC(=O)/C(=C/C=C1\Sc2cc(C)c(C)cc2N1CC)C(C)=O,-,160,-,.
C[n+]1ccc(/C=C/c2c[nH]c3ccc(F)cc23)cc1,-,102,-,.
CC(=O)c1ccc(C(=O)Nc2sc3c(c2C(N)=O)CCN(Cc2ccccc2)C3)cc1,-,102,-,-
COc1ccc(NC(=O)N(C)C[C@H]2Oc3ccc(NC(=O)CCN4CCOCC4)cc3C(=O)N([C@H](C)CO)C[C@@H]2C)cc1,-,-,-,-
Cc1cc(C(=O)NNc2ccc(F)cc2)no1,-,-,-,-
CCc1ccc(C2C(C#N)=C(N)SC(N)=C2C#N)s1,-,-,-,-
O=C1N[C@@H](Cc2ccccc2)C(=O)N2CCCC12 (some centres not stated),-,-,-,.
Oc1ccc2nnc3c(Br)cnn3c2c1,-,84,-,-
COC(=O)C1=COC(C)C2CN3CCc4c([nH]c5ccccc45)C3CC12 (configuration not stated),-,35,-,-
O=C1CC2(CCCC2)CC(=O)N1c1ccccc1,30,-,-,-
CCc1ccc(OCC(=O)c2c(O)c3ccccc3oc2=O)cc1,-,-,-,-
COc1ccc(C(=O)c2sc3nc(C)cc(-c4cccs4)c3c2N)cc1,-,68,-,.
COc1ccc(C2=CC(c3ccc(F)cc3)n3nnnc3N2)cc1 (configuration not stated),-,-,-,-
Cc1cccc(CCNCc2c(C(=O)O)c(C)n(-c3ccccc3)c2C)c1,-,-,-,-
Oc1[nH]c2ccccc2c1N=Nc1ccccc1F,-,282,-,-
CC1=CC(C)C(C(=O)O)C(C(=O)N2CCN(C)CC2)C1 (configuration not stated),-,-,-,-
N=c1n(Cc2ccccc2)c2ccccc2n1CC(O)c1ccco1 (configuration not stated),-,40,-,-
Cc1ccc(S(=O)(=O)Nc2ccc3c(c2)C(=O)NC3=O)cc1[N+](=O)[O-],-,-,-,-
CCOc1cc(C(=O)Nc2nnc(S(=O)(=O)N3CCOCC3)s2)cc(OCC)c1OCC,-,-,-,-
Oc1cc(OCc2ccccc2)ccc1-c1[nH]ncc1-c1ccccc1,23,-,-,-
Cc1cc(C)cc(N=Cc2[nH]c3ccc(Br)c(Cl)c3c2O)c1,-,64,-,-
COC(=O)Cn1c(=NC(=O)c2sc3ccccc3c2Cl)sc2cc(S(N)(=O)=O)ccc21,-,-,-,20
CCN(CC(=O)NCc1ccc(F)cc1)C(=O)COc1ccccc1[N+](=O)[O-],-,-,-,-
SMILES,IDE act,RTF Ca sens act,RTF Ca sens inh,IDE cell inh
C=CCOC(=O)C1=C[C@H](c2ccc3c(c2)OCO3)C[C@H](OCCCCO)O1,-,-,-,-
O=C(CN1CCOCC1)Nc1ccc(NC(=O)c2ccccc2F)cc1,-,-,-,-
O=[N+]([O-])c1ccc(COc2ccc(-c3[nH]ncc3-c3ccccc3)c(O)c2)cc1,-,-,-,-
CCOCCCNC(=O)c1ccc(-n2c(=S)[nH]c3ccccc3c2=O)cc1,-,-,-,-
Oc1[nH]c2ccccc2c1N=Nc1ccc(F)cc1,-,34,-,-
COc1ccc(NC(=O)c2ccc(-c3ccccc3)cc2)cc1NS(=O)(=O)c1ccc(F)cc1,-,-,-,21
COc1cc(C2CC(=O)C3=C(C2)Nc2ncnn2C3c2cccs2)cc(OC)c1OC (configuration not stated),.,.,.,-
CC(=O)Nc1nc2n(n1)C(c1ccccc1)C=C(c1ccccc1)N2 (configuration not stated),-,-,-,-
COc1ccc(C2C=C(c3ccc(Br)cc3)Nc3nc(N4C(=O)CCC4=O)nn32)cc1 (configuration not stated),-,-,-,29
